ST2 IL33 inh: IL1RL1 inhibition; Q01638; AlphaLISA ST2-Fc/biotin-IL-33 interaction, 1 h; inhibition, % for hits at 17 µM; 2.3% of 78,000 active; AID 1259354; in the data active = inhibition above about 30%
Target sequence (Q01638 whole entry, looked up): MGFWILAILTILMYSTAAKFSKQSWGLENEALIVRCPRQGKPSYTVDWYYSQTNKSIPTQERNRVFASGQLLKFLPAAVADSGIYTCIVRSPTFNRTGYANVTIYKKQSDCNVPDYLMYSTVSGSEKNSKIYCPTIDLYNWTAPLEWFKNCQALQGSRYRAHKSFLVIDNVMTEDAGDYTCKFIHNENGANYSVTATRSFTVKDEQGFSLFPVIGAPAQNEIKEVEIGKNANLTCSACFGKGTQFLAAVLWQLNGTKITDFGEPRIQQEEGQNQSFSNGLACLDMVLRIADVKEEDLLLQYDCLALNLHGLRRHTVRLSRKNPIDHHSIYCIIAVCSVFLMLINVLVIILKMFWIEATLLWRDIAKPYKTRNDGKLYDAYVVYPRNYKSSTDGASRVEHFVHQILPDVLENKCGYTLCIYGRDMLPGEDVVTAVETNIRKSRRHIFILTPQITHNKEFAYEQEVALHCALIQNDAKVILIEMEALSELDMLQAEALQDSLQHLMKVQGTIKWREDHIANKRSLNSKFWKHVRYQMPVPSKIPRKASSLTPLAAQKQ
Large screens that a line does not name were inactive; ! = a repeat was not active. This is one part of a sample in which hits are shown more often than they occur.

C=CCn1c(C)nc2c(sc3nc4c(cc32)COC(C)(C)C4)c1=O	none
O=C(Nc1c2c(nn1-c1cccc(Cl)c1)CS(=O)C2)c1ccccc1[N+](=O)[O-] (stereo not drawn)	none
CC1(C2CCN(C(=O)C#Cc3ccccc3)CC2)NC(=O)N(Cc2ccsc2)C1=O (stereo not drawn)	none
COc1cc(CCC(=O)O)ccc1O	none
Cc1cccc(-n2ncc3c(Nc4ccc(F)cc4)ncnc32)c1	none
CCN(CC1CCCN(CCc2cccc(OC)c2)C1)C(=O)Cn1cncn1 (stereo not drawn)	none
Cc1ccc(SCC(=O)Nc2ccc(C)c(OCc3cc(=O)n4cccc(C)c4n3)c2)cc1	none
COc1cc(C)c(/C=C2/N=C(c3ccccc3)OC2=O)cc1C(C)C	none
CCOC(=O)c1sc(=Nc2ccccc2)n(-c2ccccc2)c1C	none
Cc1cc(C)nc(N=C(N)Nc2ccccc2F)n1	none
O=C(CN1C(=O)/C(=C/c2ccccc2F)Sc2ccccc21)N1CCCC1	ST2 IL33 inh 33%
COc1cc(C)c(CN2CCC3(CCCN(CC4CC4)C3=O)C2)cc1C (stereo not drawn)	none
Fc1ccc(NC2CCCN(Cc3cccc4ncccc34)C2)cc1 (stereo not drawn)	none
CCOc1ccccc1CN1CCSCC1	ST2 IL33 inh 31%
COc1cc(Br)cc(/C=C2\Sc3ccccc3C2=O)c1O	ST2 IL33 inh 60%
CS(=O)(=O)NCCC1CN(Cc2ccnc3ccccc23)CCO1 (stereo not drawn)	none
Cc1cc(C)cc(NC(=O)CSC2=NN3CCCC(=O)N=C3S2)c1	none
COc1ccc(C=Nc2[nH]c(OC)c(C#N)c2C#N)cc1	none
CC(=O)c1ccc(NC(=O)N[C@H]2CO[C@H]3[C@@H]2OC[C@H]3OC(=O)Nc2cccc(C(C)=O)c2)cc1	ST2 IL33 inh 85%
COc1c(Cl)cc(Cl)cc1/C=C1\N=C(c2ccccc2)OC1=O	none
COc1ccc(CN2CCN(C(=O)c3cc(OC)c(OC)c(OC)c3)CC2)cc1Br	none
CN(C)c1ncc2c(n1)CCCC2NC(=O)CCc1cnn(C)c1 (stereo not drawn)	none
COc1ccc(/C=C2\N=C(c3ccc(-c4ccccc4)cc3)OC2=O)cc1	none
Cc1c(N=Cc2ccc(Cl)o2)c(=O)n(-c2ccccc2)n1C	none
CCCCOc1ccc(C2=N/C(=C\c3ccc(N(C)C)cc3)C(=O)O2)cc1	ST2 IL33 inh 37.0%
COc1ccc(/C=C2\N=C(c3cccc([N+](=O)[O-])c3)OC2=O)cc1	none
COc1ccccc1N1CCN(CC[C@H]2CN(C(=O)N3CCOCC3)CC[C@H]2CC(=O)O)CC1	ST2 IL33 inh 33%
O=C(CSc1ccccc1)NCCN1CCOCC1	none
CC(=O)n1cc(/C=C2\N=C(c3ccc(Cl)cc3)OC2=O)c2cc(Br)ccc21	none
CCOC(=O)c1[nH]c2ccc(F)cc2c1NC(=O)CNc1nccs1	none
Cc1ccc(C2=N/C(=C\c3cccnc3)C(=O)O2)cc1[N+](=O)[O-]	none
COc1ccccc1/C=C1\N=C(c2cc([N+](=O)[O-])cc([N+](=O)[O-])c2)OC1=O	none
Cc1cccc(N=c2oc3ccc(Br)cc3cc2C(N)=O)c1	none
CCOc1ccc(/C=C2\N=C(c3cccc(C)c3)OC2=O)cc1	none
CCCCN(C)CCCNC(=O)C1(O)c2ccccc2NC(=O)N1c1ccccc1 (stereo not drawn)	none
CC(C)c1ccc(S(=O)(=O)Nc2ccc3oc(=O)sc3c2)cc1	none
COc1cc(NC(=O)N[C@H]2CO[C@H]3[C@@H]2OC[C@@H]3Nc2nccc(-c3cccs3)n2)cc(OC)c1	none
O=C(CSC1=NC(=O)C(c2ccccc2)C(=O)N1)Nc1ncccn1 (stereo not drawn)	none
Cc1nc2c(sc3cc([N+](=O)[O-])cc(Sc4ccccc4)c32)c(=O)n1C	none
Cc1ccc(C)c(N(C)C(=O)C2CCCN2S(=O)(=O)c2cccc3nsnc23)c1 (stereo not drawn)	none
NC(=O)CC(NC(=O)c1ccco1)C(=O)O (stereo not drawn)	none
COc1ccc(-n2ncc3c(N4CCCCCC4)ncnc32)cc1	none
COc1ccc(C2SCCN2S(=O)(=O)c2cccc(C)c2)cc1[N+](=O)[O-] (stereo not drawn)	ST2 IL33 inh 31.0%
Cc1nn(CC(=O)N2CCCC3(CC2)CNC(=O)O3)c(=O)c2ccccc12 (stereo not drawn)	none
COc1cc(-c2nnc3n2C(C)(C)Cc2ccccc2-3)cc(OC)c1OC	none
CC1CCCC(C)N1C(=O)c1nn2c(c1Cl)NC(c1ccco1)CC2C(F)(F)F (stereo not drawn)	none
O=C1OC(c2ccc(Cl)cc2Cl)=N/C1=C\c1ccccc1	none
Cc1ccc(-c2noc([C@@H]3C[C@H](NC(=O)Nc4cccc(F)c4)CN3C)n2)cc1	none
CC(C)c1ccc(C(=O)Nc2ccccc2C(N)=O)cc1	none
CN1C[C@@H](NC(=O)NC2CCCCC2)C[C@H]1c1nc(-c2ccccc2)no1	ST2 IL33 inh 82.0%
c1ccc(-c2nnc([C@H]3CCN(CC4CCCCC4)C3)o2)cc1	none
CC1=C(C(N)=O)C(c2ccc(O)cc2)n2nc(SCc3ccccc3)nc2N1 (stereo not drawn)	none
CNC(=O)CC1CCN(Cc2nc(-c3ccc(SC)cc3)oc2C)CC1	none
O=C1NC[C@@H](CCC(=O)N2CCN(c3ccccn3)CC2)N2C[C@@H](NCc3ccc(F)cc3)C[C@@H]12	none
CCOc1cc2c(cc1OCC)C(c1ccc(OC)c(OC)c1)OC(=O)C2 (stereo not drawn)	none
CCCCOc1cccc(N=Cc2c(C)[nH]n(-c3ccccc3)c2=O)c1	ST2 IL33 inh 36%
CC(C)(C)NC(=O)CN1C(=O)S/C(=C\c2ccccc2)C1=O	none
CN1C[C@@H](NC(=O)CC(C)(C)C)C[C@H]1c1nc(-c2cnccn2)no1	ST2 IL33 inh 34.0%
COc1ccc(CC(=O)N2CC[C@@H](CC(=O)O)[C@@H](CCN3CCN(c4cccc(C(F)(F)F)c4)CC3)C2)cc1	none
O=C(CSc1nc2c(c(=O)n1-c1ccccc1)SCC2)Nc1ccc(Br)cc1	none
O=C1/C(=C/c2ccccc2[N+](=O)[O-])Sc2ccccc21	ST2 IL33 inh 31%
CN1CCN(c2nc3c(c(=O)n(C)c(=O)n3C)n2Cc2c(Cl)cccc2Cl)CC1	none
O=C(CCCCCN1C(=O)c2ccccc2C1=O)Nc1ccc(Cl)cc1	none
O=c1[nH]c2ccc(N=Cc3ccc(O)cc3O)cc2[nH]1	none
CCOC(=O)CCCN(Cc1ccc(F)cc1)S(=O)(=O)c1ccc(Br)cc1	none
O=C(Nc1ccc(F)c(F)c1)c1cc2c(=O)n3ccccc3nc2s1	none
CCOc1ccc(N2COc3ccc(OCC)cc3C2)cc1	none
O=C(CN1C(=O)C2CCCCN2C(=O)c2ccccc21)NCc1ccc(F)cc1 (stereo not drawn)	ST2 IL33 inh 37.0%
O=C(Nc1ccccc1C(=O)NCCN1CCOCC1)c1ccc(Cl)cc1Cl	none
CCOc1ccc(/C=C2\N=C(c3cccc(I)c3)OC2=O)cc1	none
O=c1[nH]c2ccc(S(=O)(=O)Nc3ccc(Cl)c(C(F)(F)F)c3)cc2[nH]c1=O	none
Cc1ccc(C2=N/C(=C\c3ccc([N+](=O)[O-])cc3)C(=O)O2)cc1[N+](=O)[O-]	none
O=C1OC(c2ccc(Br)cc2)=N/C1=C\C=C\c1ccccc1	none
O=C(Nc1ccccc1)N1C[C@@H]2C[C@H](C1)c1ccc(-c3ccc(OC(F)(F)F)cc3)c(=O)n1C2	ST2 IL33 inh 33%
O=C1CC2(CCN(S(=O)(=O)c3ccc(OC(F)F)cc3)CC2)CN1	none
CCc1ccc(C(=O)c2c[nH]c3ccc(F)cc3c2=O)cc1	ST2 IL33 inh 42.0%
Cc1cc(C)cc(NC(=O)c2cc3c(=O)n4cccc(C)c4nc3n2C)c1	none
NS(=O)(=O)c1ccc(CCNC(=O)C2CCN(c3ccc(-c4cccs4)nn3)CC2)cc1	none
Cc1ccc(CN2CCC(CN(C)CC3CC=CCC3)CC2)o1 (stereo not drawn)	none
COc1ccc(-n2nc3c(c2NC(=O)c2ccc(C(C)(C)C)cc2)CS(=O)C3)cc1 (stereo not drawn)	none
CC(=O)N(CN1C(=O)CCC1=O)c1cccc(Cl)c1	none
